# In the supplement of paper PMC11732987, “Enantioselective OTUD7B fragment discovery through chemoproteomics screening and high-throughput optimisation” (Communications Chemistry, 2025):
# A number with no mark means an inactive call.
# Compound: ClCC(=O)N1CCCC1=O
# Experiment: log2 ratio of Biotin-Ahx-Ub-VS probe labelling (fragment/DMSO); higher = less target engagement (more negative = stronger competition), active = hit call of the paper (q ≤ 0.05, log2 ratio ≤ -1)
# Details: compound concentration: 200 uM; treatment time: 3 h
# Experimental: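 Competitive ABPP in HEK293T cell lysate. Lysates were treated with each chloroacetamide fragment at 200 µM for 3 h, then with Biotin-Ahx-Ub-VS (0.5 µM, 1 h), NeutrAvidin-enriched and analysed by diaPASEF LC-MS/MS. Protein LFQ was median-normalised; average log2 ratio is fragment/DMSO from an unpaired t-test (n=3 treated, n=44 DMSO). Hits: q ≤ 0.05, log2 ratio ≤ -1, unique peptides ≥ 2.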
# Sequence of UniProt P51784 (P51784 whole entry): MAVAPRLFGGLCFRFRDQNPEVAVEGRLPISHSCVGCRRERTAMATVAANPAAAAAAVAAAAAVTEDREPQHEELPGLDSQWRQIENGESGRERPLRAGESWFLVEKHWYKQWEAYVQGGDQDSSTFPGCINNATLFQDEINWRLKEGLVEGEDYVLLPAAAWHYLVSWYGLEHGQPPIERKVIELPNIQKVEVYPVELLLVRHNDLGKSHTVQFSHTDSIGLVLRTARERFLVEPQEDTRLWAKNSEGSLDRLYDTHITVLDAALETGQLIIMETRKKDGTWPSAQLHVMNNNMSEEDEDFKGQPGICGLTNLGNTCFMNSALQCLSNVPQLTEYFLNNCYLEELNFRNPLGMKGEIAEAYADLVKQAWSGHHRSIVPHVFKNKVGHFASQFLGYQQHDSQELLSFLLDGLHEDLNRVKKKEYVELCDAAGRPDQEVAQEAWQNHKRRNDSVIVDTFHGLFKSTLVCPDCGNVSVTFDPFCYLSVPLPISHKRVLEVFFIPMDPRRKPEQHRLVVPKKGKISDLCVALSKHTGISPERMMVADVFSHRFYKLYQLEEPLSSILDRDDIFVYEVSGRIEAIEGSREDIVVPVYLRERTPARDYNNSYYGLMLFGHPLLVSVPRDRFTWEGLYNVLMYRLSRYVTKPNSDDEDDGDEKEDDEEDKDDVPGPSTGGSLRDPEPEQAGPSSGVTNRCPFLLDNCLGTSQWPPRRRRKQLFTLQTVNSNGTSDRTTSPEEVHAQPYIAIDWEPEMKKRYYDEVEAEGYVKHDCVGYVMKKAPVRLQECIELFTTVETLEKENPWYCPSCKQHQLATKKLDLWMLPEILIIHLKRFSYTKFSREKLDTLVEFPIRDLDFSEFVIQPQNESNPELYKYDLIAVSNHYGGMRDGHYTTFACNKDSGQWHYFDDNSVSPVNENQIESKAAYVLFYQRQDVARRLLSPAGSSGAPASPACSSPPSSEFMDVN
# Sequence of UniProt Q5T2D3 (Q5T2D3 whole entry): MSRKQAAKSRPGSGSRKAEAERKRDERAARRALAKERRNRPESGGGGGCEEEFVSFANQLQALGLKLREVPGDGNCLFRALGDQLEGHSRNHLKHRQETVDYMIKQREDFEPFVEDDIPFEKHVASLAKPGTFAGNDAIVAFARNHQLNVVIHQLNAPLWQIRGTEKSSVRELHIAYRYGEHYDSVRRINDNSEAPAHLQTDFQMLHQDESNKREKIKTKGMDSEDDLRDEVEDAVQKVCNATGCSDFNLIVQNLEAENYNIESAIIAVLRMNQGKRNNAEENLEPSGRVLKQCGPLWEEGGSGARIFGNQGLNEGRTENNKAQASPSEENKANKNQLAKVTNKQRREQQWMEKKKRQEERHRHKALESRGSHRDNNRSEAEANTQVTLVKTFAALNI
# Sequence of UniProt Q5VVQ6 (Q5VVQ6 whole entry): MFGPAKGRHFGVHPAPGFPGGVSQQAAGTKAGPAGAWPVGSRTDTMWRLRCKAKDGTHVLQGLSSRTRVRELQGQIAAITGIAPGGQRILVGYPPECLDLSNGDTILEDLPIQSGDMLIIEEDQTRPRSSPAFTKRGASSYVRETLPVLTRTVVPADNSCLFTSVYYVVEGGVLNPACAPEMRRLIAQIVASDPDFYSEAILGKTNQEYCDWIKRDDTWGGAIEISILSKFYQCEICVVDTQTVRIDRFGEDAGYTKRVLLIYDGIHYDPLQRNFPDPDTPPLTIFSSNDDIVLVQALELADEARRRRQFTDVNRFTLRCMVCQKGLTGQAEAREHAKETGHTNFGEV
# Sequence of UniProt P45974 (P45974 whole entry): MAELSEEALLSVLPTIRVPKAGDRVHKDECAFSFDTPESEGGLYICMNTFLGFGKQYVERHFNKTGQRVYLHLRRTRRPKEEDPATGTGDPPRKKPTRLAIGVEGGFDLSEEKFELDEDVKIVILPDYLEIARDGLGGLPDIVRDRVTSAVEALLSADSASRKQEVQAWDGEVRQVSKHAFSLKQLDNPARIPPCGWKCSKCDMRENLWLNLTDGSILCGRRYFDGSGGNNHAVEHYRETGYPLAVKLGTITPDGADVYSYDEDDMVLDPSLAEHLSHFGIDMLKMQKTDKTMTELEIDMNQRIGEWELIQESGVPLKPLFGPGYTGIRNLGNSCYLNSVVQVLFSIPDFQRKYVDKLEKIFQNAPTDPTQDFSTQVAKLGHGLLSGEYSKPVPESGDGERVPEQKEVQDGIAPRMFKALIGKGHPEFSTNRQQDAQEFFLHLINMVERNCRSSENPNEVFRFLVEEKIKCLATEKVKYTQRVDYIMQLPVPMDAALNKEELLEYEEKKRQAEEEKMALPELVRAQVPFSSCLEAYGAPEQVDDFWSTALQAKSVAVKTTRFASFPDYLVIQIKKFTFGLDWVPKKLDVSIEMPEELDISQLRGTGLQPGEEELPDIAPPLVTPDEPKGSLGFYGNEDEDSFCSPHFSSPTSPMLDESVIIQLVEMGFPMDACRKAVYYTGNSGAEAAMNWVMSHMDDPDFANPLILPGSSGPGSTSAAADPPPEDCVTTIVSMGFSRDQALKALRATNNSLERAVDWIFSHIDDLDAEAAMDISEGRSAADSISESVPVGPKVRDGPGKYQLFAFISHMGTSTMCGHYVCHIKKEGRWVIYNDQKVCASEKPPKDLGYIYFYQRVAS
# Sequence of UniProt Q92560 (Q92560 whole entry): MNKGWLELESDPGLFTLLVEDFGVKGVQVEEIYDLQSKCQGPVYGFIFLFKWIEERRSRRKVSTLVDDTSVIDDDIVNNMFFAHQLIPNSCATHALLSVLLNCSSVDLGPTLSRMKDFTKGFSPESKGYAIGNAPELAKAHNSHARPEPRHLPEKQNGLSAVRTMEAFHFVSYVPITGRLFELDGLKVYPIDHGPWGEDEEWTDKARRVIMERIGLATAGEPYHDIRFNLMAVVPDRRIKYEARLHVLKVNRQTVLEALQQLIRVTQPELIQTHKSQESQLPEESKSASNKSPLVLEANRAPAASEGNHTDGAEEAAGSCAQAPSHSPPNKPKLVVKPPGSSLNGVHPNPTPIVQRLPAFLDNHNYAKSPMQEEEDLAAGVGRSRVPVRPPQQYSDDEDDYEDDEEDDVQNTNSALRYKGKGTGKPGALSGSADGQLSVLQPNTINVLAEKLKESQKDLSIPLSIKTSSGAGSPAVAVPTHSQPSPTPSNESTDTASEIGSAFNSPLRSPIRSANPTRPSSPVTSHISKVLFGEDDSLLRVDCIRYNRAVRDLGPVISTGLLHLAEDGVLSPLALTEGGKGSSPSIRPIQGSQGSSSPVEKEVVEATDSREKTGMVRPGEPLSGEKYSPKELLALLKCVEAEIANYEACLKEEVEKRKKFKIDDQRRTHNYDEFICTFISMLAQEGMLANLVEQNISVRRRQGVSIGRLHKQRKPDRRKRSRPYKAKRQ
# Sequence of UniProt Q93009 (Q93009 whole entry, looked up): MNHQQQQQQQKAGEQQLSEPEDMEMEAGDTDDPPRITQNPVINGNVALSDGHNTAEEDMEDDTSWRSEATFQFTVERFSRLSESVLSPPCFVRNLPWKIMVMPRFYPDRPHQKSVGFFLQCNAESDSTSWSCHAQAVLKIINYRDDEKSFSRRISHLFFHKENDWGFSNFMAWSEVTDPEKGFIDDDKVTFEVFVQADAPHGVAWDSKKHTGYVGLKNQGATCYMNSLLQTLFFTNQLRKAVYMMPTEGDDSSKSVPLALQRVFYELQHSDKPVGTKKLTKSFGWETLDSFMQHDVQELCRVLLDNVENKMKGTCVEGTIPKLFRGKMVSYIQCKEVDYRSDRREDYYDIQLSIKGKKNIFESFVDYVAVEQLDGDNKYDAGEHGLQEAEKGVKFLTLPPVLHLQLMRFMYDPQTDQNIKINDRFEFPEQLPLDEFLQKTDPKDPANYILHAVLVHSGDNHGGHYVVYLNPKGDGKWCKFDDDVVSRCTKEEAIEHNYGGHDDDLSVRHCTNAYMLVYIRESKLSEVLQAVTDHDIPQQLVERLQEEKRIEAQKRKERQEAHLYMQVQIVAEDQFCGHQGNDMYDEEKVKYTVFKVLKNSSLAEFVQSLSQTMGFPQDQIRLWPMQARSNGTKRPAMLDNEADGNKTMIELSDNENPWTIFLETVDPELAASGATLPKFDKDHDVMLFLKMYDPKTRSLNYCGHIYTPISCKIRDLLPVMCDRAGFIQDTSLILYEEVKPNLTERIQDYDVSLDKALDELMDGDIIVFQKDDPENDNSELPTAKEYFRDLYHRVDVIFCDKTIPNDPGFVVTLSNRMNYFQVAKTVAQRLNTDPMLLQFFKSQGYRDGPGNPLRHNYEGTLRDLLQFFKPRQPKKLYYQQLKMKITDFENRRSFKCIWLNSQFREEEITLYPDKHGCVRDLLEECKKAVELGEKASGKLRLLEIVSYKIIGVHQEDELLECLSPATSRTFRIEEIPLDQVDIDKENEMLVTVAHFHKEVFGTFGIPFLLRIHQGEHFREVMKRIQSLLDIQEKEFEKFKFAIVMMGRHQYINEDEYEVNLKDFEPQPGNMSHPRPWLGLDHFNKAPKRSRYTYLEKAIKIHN
# Sequence of UniProt O15372 (O15372 whole entry): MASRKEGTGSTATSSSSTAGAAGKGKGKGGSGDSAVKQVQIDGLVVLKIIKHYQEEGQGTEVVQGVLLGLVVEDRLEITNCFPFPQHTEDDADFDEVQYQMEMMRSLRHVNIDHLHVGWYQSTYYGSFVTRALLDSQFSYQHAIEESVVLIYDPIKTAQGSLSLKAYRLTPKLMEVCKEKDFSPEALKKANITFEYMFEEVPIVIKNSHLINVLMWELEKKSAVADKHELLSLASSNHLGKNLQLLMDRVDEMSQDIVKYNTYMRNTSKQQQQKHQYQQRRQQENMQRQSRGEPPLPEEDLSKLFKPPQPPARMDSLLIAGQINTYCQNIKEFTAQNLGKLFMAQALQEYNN
# Sequence of UniProt P09936 (P09936 whole entry, looked up): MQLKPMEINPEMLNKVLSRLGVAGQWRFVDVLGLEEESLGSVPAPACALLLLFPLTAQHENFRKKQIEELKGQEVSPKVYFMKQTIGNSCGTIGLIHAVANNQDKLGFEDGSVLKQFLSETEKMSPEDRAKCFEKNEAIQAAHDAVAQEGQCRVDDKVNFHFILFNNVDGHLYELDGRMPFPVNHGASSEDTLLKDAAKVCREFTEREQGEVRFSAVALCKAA
row,Target,log2 ratio of Biotin-Ahx-Ub-VS probe labelling
1,USP7 (UniProt Q93009),-0.135
2,YOD1 (UniProt Q5VVQ6),-0.311
3,EIF3F (UniProt O00303),-0.166
4,UCHL5 (UniProt Q9Y5K5),-0.166
5,ALG13 (UniProt Q9NP73),0.188
6,COPS5 (UniProt Q92905),0.159
7,USP28 (UniProt Q96RU2),-0.413
8,UniProt O00487,0.00332
9,BAP1 (UniProt Q92560),-0.142
10,UCHL3 (UniProt P15374),0.027
11,OTUB1 (UniProt Q96FW1),-0.0612
12,USP42 (UniProt Q9H9J4),-0.218
13,OTUD6B (UniProt Q8N6M0),-0.48
14,OTUD4 (UniProt Q01804),-0.294
15,OTUD5 (UniProt Q96G74),-0.377
16,UniProt Q8TE49,-0.249
17,USP39 (UniProt Q53GS9),0.0278
18,USP16 (UniProt Q9Y5T5),-0.298
19,USP5 (UniProt P45974),-0.246
20,PRPF8 (UniProt Q6P2Q9),0.106

row,Target,log2 ratio of Biotin-Ahx-Ub-VS probe labelling
1,UniProt O00507,-0.733
2,USP15 (UniProt Q9Y4E8),-0.378
3,USP34 (UniProt Q70CQ2),-0.582
4,UniProt Q5T2D3,-0.924
5,USP19 (UniProt O94966),-0.376
6,USP54 (UniProt Q70EL1),-0.396
7,USP14 (UniProt P54578),-0.184
8,FAM105A (UniProt Q9NUU6),-0.739
9,USP47 (UniProt Q96K76),-0.175
10,USP22 (UniProt Q9UPT9),-0.616
11,PSMD7 (UniProt P51665),-0.274
12,USP10 (UniProt Q14694),-0.0833
13,UniProt Q9UGI0,-0.149
14,UCHL1 (UniProt P09936),-0.746
15,USP8 (UniProt P40818),-0.417
16,USP46 (UniProt P62068),-0.141
17,USP36 (UniProt Q9P275),-0.0906
18,EIF3H (UniProt O15372),0.0752
19,VCPIP1 (UniProt Q96JH7),-0.53
20,UniProt P51784,-0.126
